Experimental data published in the supplement of paper PMC6555819.

Experiments:
Experiment in all cases: PBM binding z-score (relative to random genomic background probes); higher = stronger binding; sequences stand for … in GC…GCGATTGACAGCGTAGAATGAAGG
[1] = test system: PPARg:RXRa DBDmut IVT, anti-RXR (DBD mutation: RXRa K156A/R161A, NR concentration 270 nM, RXRa partner concentration 90 nM)
Outline: (§1)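 Each nuclear receptor dimer, without ligand, was incubated for 1 h on custom Agilent 4×180K protein-binding microarrays. Binding was detected with antibodies against each partner (one per run), and scanned fluorescence was regression-normalized. The binding z-scores are referenced to random human genomic background probes.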

[2] = test system: PPARg:RXRa IVT, anti-PPARg (NR concentration 270 nM, RXRa partner concentration 90 nM)
Outline: as §1

[3] = test system: PPARg DBDmut:RXRa IVT, anti-PPARg (DBD mutation: PPARg1 K132A/R137A, NR concentration 270 nM, RXRa partner concentration 90 nM)
Outline: as §1

[4] = test system: PPARg DBDmut IVT, anti-PPARg (DBD mutation: PPARg1 K132A/R137A, NR concentration 270 nM)
Outline: as §1

[5] = test system: PPARg homodimer (NR concentration 180 nM)
Outline: as §1

[6] = test system: PXR:RXRa (NR concentration 270 nM, RXRa partner concentration 90 nM)
Outline: as §1

[7] = test system: PXR homodimer (NR concentration 270 nM)
Outline: as §1

[8] = test system: RARa:RXR (NR concentration 270 nM, RXRa partner concentration 90 nM)
Outline: as §1

[9] = test system: RARa homodimer (NR concentration 270 nM)
Outline: as §1

[10] = test system: RARb:RXRa (NR concentration 270 nM, RXRa partner concentration 90 nM)
Outline: as §1

[11] = test system: RARb homodimer (NR concentration 270 nM)
Outline: as §1

[12] = test system: RARg:RXRa (NR concentration 270 nM, RXRa partner concentration 90 nM)
Outline: as §1

[13] = test system: RARg homodimer (NR concentration 270 nM)
Outline: as §1

[14] = test system: RXRa DBDmut IVT, anti-RXR (DBD mutation: RXRa K156A/R161A, NR concentration 90 nM)
Outline: as §1

[15] = test system: RXRa homodimer (NR concentration 180 nM)
Outline: as §1

[16] = test system: THRa:RXRa (NR concentration 90 nM, RXRa partner concentration 90 nM)
Outline: as §1

[17] = test system: THRa homodimer (NR concentration 90 nM)
Outline: as §1

[18] = test system: VDR homodimer (NR concentration 270 nM)
Outline: as §1

Sequence | PBM binding z-score [1] | PBM binding z-score [2] | PBM binding z-score [3] | PBM binding z-score [4] | PBM binding z-score [5] | PBM binding z-score [6] | PBM binding z-score [7] | PBM binding z-score [8] | PBM binding z-score [9] | PBM binding z-score [10] | PBM binding z-score [11] | PBM binding z-score [12] | PBM binding z-score [13] | PBM binding z-score [14] | PBM binding z-score [15] | PBM binding z-score [16] | PBM binding z-score [17] | PBM binding z-score [18]
AGAATGAGGTTATTAAGATCTGGGAATTGCGGTC | 3.21 | 1.94 | 0.564 | 0.21 | 0.467 | 1.16 | 0.379 | 1.66 | -0.145 | 1.29 | 0.732 | 1.04 | 0.692 | 2.16 | 1.77 | 1.99 | 0.599 | 0.954
GCTGCTAGGTCAACTGATGGTCAGCCAAAGCTCG | 4.84 | 3.92 | 0.564 | -0.45 | 1.57 | 1.39 | -0.698 | 2.93 | -0.0572 | 4.27 | 3.68 | 5.01 | 5.1 | 1.7 | 2.89 | 2.86 | 0.852 | -0.263
AGAATGAGATTATACGTAGATCAGGGAAGAAAGT | -0.76 | -0.334 | 0.931 | 0.37 | -0.24 | -0.502 | 0.417 | -0.447 | 0.366 | -0.409 | -0.466 | 0.0162 | 0.288 | -0.678 | -0.166 | -0.438 | -0.705 | 0.0852
CCGACTGGGGCAAAAAGGTTACCATACCATCCGG | 2.47 | 2.82 | -0.595 | -1.12 | 0.536 | 1.1 | -0.0306 | 1.87 | 0.158 | 2.05 | 2.34 | 1.8 | 1.6 | -0.333 | 1.7 | 1.21 | 0.0277 | 0.374
CGTCCAAGGTCAGAGAGGGCAGTGAATGCCGAGT | 2.19 | 2.6 | -0.519 | -0.66 | 1.84 | 3.91 | 6.38 | 3.14 | 0.679 | 4.88 | 4.41 | 4.86 | 5.33 | 3.24 | 3.8 | 3.96 | 1.86 | 3.51
TAGCCTAGGTTATTCAGGGGCCAGTATAGAAAGC | 0.707 | 0.703 | 0.674 | -0.312 | -0.0619 | 0.0716 | -0.463 | 0.719 | -0.306 | 1.13 | 0.985 | 3.15 | 0.714 | -0.074 | 0.459 | 1.93 | -0.239 | -0.459
AGAAAGAGGTTAAGATCAGGGAAACAGAATACAT | 1.12 | 1.52 | 1.97 | 0.819 | 1.02 | 1.37 | 0.655 | 1.89 | 0.728 | 2.4 | 1.42 | 2.54 | 1.86 | 0.244 | 2.82 | 2.02 | 0.45 | 0.57
CCAACTAGGTCAAGGTCAAAGTCGGTTTGTGCCA | 8.26 | 8.03 | 1.26 | 1.36 | 4.31 | 5.31 | 2.55 | 5.24 | 3.41 | 5.3 | 5.31 | 6.08 | 6.54 | 3.17 | 5.72 | 4.33 | 4.25 | 4.39
ACAATGAGGTTATTAAGATCAGGGAATTGCGGTC | 2.08 | 2.07 | 1.27 | 1.25 | 0.869 | 1.58 | 1.15 | 1.49 | 1.12 | 1.74 | 1.27 | 1.45 | 1.33 | 2.17 | 1.83 | 2.23 | 1.09 | 1.61
TAGAGTAGGTTAGTCGGGGCATTCAGCCAACATA | 3.08 | 3.62 | 0.961 | 1.55 | 1.27 | 0.576 | 0.756 | 0.643 | 1.35 | 1.1 | 0.711 | 0.539 | 0.52 | -0.0578 | 0.327 | 1.42 | 0.443 | 1.03
GCGTATAGGTAATACAAGGTGAAAGTCCGATTGT | 1.36 | 1.33 | 0.339 | -0.802 | 0.129 | 0.699 | -0.0902 | 1.12 | 0.521 | 0.576 | 0.95 | 0.423 | 0.499 | 0.141 | 0.647 | 4.35 | 1.03 | 0.00145
GTACCAATGTGAATAGGTCGTTGATGAGTAGGCG | -0.469 | -0.105 | -0.359 | 0.0422 | 0.0773 | -0.176 | -0.211 | 0.0838 | 0.262 | 0.00696 | 0.0633 | 0.177 | 0.344 | -0.108 | 0.356 | -0.0211 | -0.677 | 0.254
AGAATGAGGTTATACGTAGATCAGCGAAGAAAGT | 3.8 | 2.33 | 0.885 | 1.06 | 1.02 | 0.953 | 0.44 | 1.55 | -0.289 | 1.23 | 0.428 | 1.76 | 0.909 | 1.41 | 2.13 | 1.99 | 0.0645 | 0.803
CCGATTGGGGCAAAGGTTACCATACTCAGTACGA | 2.91 | 4.24 | 0.329 | 0.0522 | 1.15 | 2.32 | -0.232 | 3.81 | -0.223 | 2.31 | 2.03 | 3.52 | 1.64 | 0.678 | 3.76 | 1.84 | -0.136 | 0.0147
GCGACTGGGTCATCAGCAGGTTACCATAACTTAA | 5.38 | 5.94 | 0.513 | -0.691 | 1.31 | 2.22 | -0.585 | 3.39 | -0.469 | 3.23 | 2.55 | 4.89 | 3.53 | 0.877 | 3.03 | 2.88 | 0.268 | 0.085
